Records with an inconclusive call do not appear. The source made the active and inactive calls. Unless noted, calls follow the shape of the dose curve; as a rule, active = well fitted curve in the direction sought with a large enough effect; inconclusive = small, poorly fitted or top-dose-only effect, or another doubt; inactive = no such curve, though single readings can be large; an effect the other way counts as inactive or inconclusive.
Columns and labels:
[1] = Validation screen for small molecules that induce DNA re-replication in SW480 colon adenocarcinoma cells (AID 504364); also: 0% is about no effect
In short: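 Hoechst-stained SW480 nuclei, imaged at 405 nm excitation after 48 hr compound exposure, were counted for elevated DNA content as the re-replication signal.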

[2] = qHTS for differential inhibitors of proliferation of Plasmodium falciparum line GB4 (AID 1816); details: Potency: Plasmodium falciparum GB4 proliferation inhibition;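 also: parasite growth measured after 72 h incubation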; also: potency is read from the fitted curve at half-maximal effect
[3] = qHTS for differential inhibitors of proliferation of Plasmodium falciparum line W2 (AID 1883); details: Potency: Plasmodium falciparum W2 proliferation inhibition;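 also: potency is read from the fitted curve at half-maximal effect; parasites grown with compound for 72 h before lysis and staining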
[4] = qHTS for differential inhibitors of proliferation of Plasmodium falciparum line HB3 (AID 1886); details: Potency: Plasmodium falciparum HB3 proliferation inhibition;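 also: parasites grown with compound for 72 h before SYBR Green readout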; also: potency is read from the fitted curve at half-maximal effect
[5] = target: Cytochrome P450 1A2 (Homo sapiens) (UniProt P05177); assay: p450-cyp1a2 (AID 410; calls by dose curve; also: potency is read from the fitted curve at half-maximal effect)
Chain of Cytochrome P450 1A2 (Homo sapiens) (P05177 whole entry, looked up): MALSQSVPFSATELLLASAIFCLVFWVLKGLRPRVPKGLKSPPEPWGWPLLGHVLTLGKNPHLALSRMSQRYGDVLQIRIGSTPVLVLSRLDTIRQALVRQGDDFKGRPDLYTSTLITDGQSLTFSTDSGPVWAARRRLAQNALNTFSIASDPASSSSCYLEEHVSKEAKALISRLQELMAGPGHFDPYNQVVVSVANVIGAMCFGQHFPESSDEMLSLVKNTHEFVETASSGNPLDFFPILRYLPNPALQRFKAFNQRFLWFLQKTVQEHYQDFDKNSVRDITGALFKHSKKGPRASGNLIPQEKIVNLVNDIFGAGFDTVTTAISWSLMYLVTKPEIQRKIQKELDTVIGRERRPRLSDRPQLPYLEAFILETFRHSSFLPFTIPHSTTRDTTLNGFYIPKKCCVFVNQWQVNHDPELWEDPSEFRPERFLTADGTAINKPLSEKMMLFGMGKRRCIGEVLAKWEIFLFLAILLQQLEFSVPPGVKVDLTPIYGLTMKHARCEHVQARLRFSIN
In short: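 Read-out is luminescence from luciferin produced by CYP1A2 demethylation of Luciferin-ME (100uM, at Km). Detection reagent stopped the 60 min NADPH-dependent reaction; signals were normalized to 57 uM furafylline.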

[6] = target: Glucocorticoid receptor (Homo sapiens) (UniProt P04150); assay: GR-EFC Redistribution (AID 451; calls by dose curve; also: potency is read from the fitted curve at half-maximal effect); details: CHO-K1 GR-EFC translocation, beta-gal luminescence, 2 h
Chain of Glucocorticoid receptor (Homo sapiens) (P04150 whole entry, looked up, the tested form may be a part): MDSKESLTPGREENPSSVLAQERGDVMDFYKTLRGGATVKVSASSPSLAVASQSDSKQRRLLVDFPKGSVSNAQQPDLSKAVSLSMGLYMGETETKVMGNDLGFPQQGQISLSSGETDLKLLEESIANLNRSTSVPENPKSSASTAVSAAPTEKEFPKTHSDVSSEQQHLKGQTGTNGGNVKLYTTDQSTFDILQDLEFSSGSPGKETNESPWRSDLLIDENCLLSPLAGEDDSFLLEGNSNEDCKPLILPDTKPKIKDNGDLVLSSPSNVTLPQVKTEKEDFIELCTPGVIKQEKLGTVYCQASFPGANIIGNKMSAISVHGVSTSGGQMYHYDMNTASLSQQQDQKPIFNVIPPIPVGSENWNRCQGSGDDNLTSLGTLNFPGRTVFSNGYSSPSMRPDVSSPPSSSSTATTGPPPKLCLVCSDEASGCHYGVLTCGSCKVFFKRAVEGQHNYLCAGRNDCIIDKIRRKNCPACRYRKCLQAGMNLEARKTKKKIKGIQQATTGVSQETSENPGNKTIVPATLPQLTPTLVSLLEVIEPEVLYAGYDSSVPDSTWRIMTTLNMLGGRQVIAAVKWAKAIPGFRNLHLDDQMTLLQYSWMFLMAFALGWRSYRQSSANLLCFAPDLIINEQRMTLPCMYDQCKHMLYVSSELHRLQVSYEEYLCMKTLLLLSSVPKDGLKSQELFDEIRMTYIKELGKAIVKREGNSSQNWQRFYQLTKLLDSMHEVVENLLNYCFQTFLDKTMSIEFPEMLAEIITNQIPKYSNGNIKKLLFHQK
In short: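 CHO-K1 cells expressing nuclear EA and GR-ED fragments of b-gal; compounds titrated up to 46 uM final, 2 h at 37 C. GR nuclear translocation read as complemented b-gal luminescence after 1 h RT detection.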

[7] = target: Guanine nucleotide-binding protein G(i) subunit alpha-1 (Homo sapiens) (UniProt P63096); assay: qHTS Assay for Inhibitors of RGS12 GoLoco Motif Activity (Green Fluorophore) (AID 879);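 also: 0% = labeled peptide with Gαi1 and full inhibition = labeled peptide alone without protein; negative values mean loss of peptide binding seen as reduced polarization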
Chain of Guanine nucleotide-binding protein G(i) subunit alpha-1 (Homo sapiens) (P63096 whole entry, looked up): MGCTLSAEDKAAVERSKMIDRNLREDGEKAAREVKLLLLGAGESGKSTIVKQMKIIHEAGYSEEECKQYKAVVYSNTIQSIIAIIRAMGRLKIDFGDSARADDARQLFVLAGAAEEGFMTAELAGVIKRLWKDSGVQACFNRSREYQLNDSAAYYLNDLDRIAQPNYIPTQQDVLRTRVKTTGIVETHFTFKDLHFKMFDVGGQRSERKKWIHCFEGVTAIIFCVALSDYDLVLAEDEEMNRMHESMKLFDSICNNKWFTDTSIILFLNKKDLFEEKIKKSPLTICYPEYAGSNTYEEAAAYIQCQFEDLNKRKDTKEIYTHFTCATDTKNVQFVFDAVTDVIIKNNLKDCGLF
In short: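 A drop in FITC polarization marked displacement of the FITC-tagged RGS12 GoLoco peptide (10 nM) from Gαi1 (50 nM). Compounds were incubated 10 min at room temperature in Tris pH 7.5 buffer containing 150 mM NaCl, 0.1 mM GDP and 0.05% NP40; unlabeled peptide titration served as control.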

[8] = target: Pyruvate kinase (Leishmania mexicana) (UniProt Q27686); assay: qHTS Validation Assay for Inhibitors of Leishmania Mexicana Pyruvate Kinase (AID 945);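 also: 0% = DMSO only neutral control wells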
Chain of Pyruvate kinase (Leishmania mexicana) (Q27686 2-499 E452W): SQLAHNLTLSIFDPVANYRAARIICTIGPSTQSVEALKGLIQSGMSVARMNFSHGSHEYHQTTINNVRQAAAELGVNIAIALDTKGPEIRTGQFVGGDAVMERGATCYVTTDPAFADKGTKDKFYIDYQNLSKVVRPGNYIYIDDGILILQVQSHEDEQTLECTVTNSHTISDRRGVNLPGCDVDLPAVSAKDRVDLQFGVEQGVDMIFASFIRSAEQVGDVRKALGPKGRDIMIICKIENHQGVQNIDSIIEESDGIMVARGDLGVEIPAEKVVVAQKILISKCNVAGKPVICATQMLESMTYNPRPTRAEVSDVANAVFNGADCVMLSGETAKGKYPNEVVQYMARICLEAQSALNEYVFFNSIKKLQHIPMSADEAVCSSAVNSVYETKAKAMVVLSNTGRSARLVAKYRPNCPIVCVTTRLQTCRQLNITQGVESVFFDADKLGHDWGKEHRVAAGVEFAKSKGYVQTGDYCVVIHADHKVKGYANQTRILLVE
In short: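 Luminescent ATP detection (PKLight) after a 1 h room-temperature reaction of 0.2 nM LmPYK E451W mutant with 0.5 mM PEP and 0.1 mM ADP at pH 7.2. Activity is normalized to DMSO-only control wells.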

[9] = target: Pyruvate kinase PKM (Homo sapiens) (UniProt P14618); assay: qHTS Assay for Activators of Human Muscle Pyruvate Kinase (AID 954; active = well fitted curve in the direction sought with a large enough effect, not every such curve was filed as active;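 also: 0% = uninhibited enzyme and -100% = no enzyme or full thiadiazolimine inhibition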)
Chain of Pyruvate kinase PKM (Homo sapiens) (P14618 whole entry, looked up): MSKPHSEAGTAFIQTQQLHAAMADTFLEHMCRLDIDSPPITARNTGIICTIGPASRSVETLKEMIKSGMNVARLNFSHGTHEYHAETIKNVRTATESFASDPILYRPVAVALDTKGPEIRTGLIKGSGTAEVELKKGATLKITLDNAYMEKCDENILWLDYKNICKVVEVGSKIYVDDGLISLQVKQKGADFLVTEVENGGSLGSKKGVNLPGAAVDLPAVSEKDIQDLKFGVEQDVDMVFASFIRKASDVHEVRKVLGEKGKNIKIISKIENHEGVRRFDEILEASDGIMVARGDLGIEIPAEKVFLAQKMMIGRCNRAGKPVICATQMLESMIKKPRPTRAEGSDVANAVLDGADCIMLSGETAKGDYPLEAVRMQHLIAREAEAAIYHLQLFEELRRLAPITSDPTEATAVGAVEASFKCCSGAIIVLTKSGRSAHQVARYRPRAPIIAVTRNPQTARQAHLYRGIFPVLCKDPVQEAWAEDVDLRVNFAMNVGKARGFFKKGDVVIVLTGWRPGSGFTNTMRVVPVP
In short: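 Compound pinned into substrate mix (0.5 mM PEP, 0.1 mM ADP), then 0.1 nM PKM2 added; 1 h, RT. Stop/detection luciferase reagent added, luminescence read. Normalized to no-inhibition and no-enzyme or reference-inhibitor controls.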

[10] = target: Alpha-galactosidase A (Homo sapiens) (UniProt P06280); assay: Counterscreen for Glucocerebrosidase Inhibitors: qHTS Assay for Human alpha-Galactosidase at pH 4.5 (AID 992); also: 0% is about no effect
Chain of Alpha-galactosidase A (Homo sapiens) (P06280 whole entry, looked up): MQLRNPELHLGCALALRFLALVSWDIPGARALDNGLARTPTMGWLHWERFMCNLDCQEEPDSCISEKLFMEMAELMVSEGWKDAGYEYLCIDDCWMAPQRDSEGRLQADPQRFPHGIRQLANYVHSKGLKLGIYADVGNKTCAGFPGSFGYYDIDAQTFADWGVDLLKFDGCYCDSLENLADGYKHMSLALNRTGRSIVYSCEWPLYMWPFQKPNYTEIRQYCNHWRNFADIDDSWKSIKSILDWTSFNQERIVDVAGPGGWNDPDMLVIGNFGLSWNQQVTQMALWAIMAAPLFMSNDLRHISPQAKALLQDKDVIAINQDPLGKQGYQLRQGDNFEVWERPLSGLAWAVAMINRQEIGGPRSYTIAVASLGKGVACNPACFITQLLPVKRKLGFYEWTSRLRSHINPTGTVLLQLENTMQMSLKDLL
In short: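 Steps: enzyme (2 nM final), then compound across 0.7 nM to 77 uM, then 80 uM fluorogenic galactopyranoside substrate; incubate 20 min at room temperature; quench at pH 10; measure fluorescence at 365/440 nm.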

[11] = qHTS for differential inhibitors of proliferation of Plasmodium falciparum line 7G8 (AID 1815);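 also: parasite growth measured after three days of incubation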; also: potency is read from the fitted curve at half-maximal effect
[12] = target: RecQ-like DNA helicase BLM (Homo sapiens) (UniProt P54132); assay: qHTS Validation Assay for Inhibitors of Bloom's syndrome helicase (BLM) (AID 2364);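 also: plate controls were DMSO vehicle for no effect and enzyme-free control for full effect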
Chain of RecQ-like DNA helicase BLM (Homo sapiens) (P54132 whole entry, looked up): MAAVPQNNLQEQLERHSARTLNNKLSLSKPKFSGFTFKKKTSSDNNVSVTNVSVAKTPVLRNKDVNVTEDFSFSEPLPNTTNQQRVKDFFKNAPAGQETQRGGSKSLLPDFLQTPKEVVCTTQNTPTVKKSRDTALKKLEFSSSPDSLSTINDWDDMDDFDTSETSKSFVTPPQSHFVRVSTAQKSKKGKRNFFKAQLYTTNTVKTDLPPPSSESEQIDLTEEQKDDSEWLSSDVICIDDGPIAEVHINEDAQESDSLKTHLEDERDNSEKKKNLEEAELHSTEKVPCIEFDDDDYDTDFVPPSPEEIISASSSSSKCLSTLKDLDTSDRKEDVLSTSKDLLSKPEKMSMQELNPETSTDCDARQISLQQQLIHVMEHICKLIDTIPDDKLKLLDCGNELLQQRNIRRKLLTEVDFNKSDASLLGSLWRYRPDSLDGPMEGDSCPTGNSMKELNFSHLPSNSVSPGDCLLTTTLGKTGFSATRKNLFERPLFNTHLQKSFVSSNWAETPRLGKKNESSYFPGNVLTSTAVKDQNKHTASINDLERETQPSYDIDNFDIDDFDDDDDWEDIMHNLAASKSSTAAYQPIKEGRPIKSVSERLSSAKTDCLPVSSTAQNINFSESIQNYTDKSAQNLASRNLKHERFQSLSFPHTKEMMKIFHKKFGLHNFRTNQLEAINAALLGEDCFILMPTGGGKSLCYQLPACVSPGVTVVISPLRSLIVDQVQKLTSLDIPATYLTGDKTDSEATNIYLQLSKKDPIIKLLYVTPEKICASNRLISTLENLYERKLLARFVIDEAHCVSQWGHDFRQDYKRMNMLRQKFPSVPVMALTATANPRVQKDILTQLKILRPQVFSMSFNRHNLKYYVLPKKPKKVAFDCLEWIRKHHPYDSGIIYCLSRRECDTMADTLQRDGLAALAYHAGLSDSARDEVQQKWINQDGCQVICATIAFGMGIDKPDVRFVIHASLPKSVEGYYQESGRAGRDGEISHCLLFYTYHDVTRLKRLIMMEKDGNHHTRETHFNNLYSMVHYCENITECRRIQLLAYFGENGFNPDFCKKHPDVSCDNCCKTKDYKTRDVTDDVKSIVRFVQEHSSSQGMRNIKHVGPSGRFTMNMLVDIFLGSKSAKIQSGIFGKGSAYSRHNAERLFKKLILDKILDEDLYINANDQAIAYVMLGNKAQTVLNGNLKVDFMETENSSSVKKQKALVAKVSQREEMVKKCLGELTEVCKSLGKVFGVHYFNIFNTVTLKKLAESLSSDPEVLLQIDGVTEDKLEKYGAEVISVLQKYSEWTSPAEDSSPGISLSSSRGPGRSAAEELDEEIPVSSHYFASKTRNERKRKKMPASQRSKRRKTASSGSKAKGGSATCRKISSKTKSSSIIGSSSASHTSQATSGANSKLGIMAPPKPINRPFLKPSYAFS
In short: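 50 nM BLM preincubated 15 min at room temperature with compound in pH 8.0 Tris buffer containing 2.5 ug/ml poly(dI-dC); started with 200 nM TAMRA/BHQ-2 forked duplex and 2 mM ATP (final). Unwinding read as TAMRA fluorescence increase, two reads 2 h apart.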

[13] = qHTS for differential inhibitors of proliferation of Plasmodium falciparum line D10 (AID 1877);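 also: parasites grown with compound for 72 h before DNA staining; plate controls were vehicle wells for no effect and reference inhibitor wells for full effect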
[14] = Stat Signaling Pathway (AID 446; active = well fitted curve in either direction with a large enough effect, not every such curve was filed as active;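 also: ME-180 cervical cancer cells given 40 pM IL-6 alongside compound; SIE-controlled beta-lactamase reporter measured as 460/530 nm FRET emission ratio; % is scaled to controls: 0 for no effect and ±100 for the full control effect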); details: ME-180 (cervical carcinoma) SIE beta-lactamase reporter, IL-6 stimulated, 5 h; at 7.69 µM (top of the series) unless noted
In short: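 Normalization used AC90 stimulation (300 pM IL-6) and AC90 inhibition (125 nM pan-JAK inhibitor at 40 pM IL-6). The underlying signal is SIE-driven beta-lactamase in ME-180 cells after 5 h IL-6 exposure with compound.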

[15] = qHTS profiling for inhibitors of Plasmodium falciparum proliferation (AID 504749); also: potency is read from the fitted curve at half-maximal effect; nearly all actives have a fitted effect of over 60% in size; details: P. falciparum in erythrocytes, SYBR Green DNA, 72 h
In short: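 SYBR Green fluorescence (ex 485 nm, em 535 nm) reports parasite DNA after 72 h compound exposure of infected red cells at 0.3% parasitemia, 2.5% hematocrit; signal normalized to 0.29 uM artemisinin and vehicle wells.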

C[C@]12C=CC(=O)C=C1CCC1C2=CC[C@]2(C)[C@@H](C(=O)CN3CCN(c4cc(N5CCCC5)nc(N5CCCC5)n4)CC3)CC[C@@H]12 (stereo partly specified)
inactive: outcome [1]

Nc1ncnc2c1nc(Sc1ccc(Cl)cc1)n2[C@H]1O[C@@H]2COP(=O)(O)O[C@H]2[C@@H]1O
active: Potency [2] 7.94 µM | Potency [3] 10 µM | Potency [4] 10 µM

CCCC(=O)NCCc1c2n(c3ccc(OC)cc13)Cc1ccccc1-2
active: Potency [5] 2.51 µM | Potency [11] 11.2 µM | Potency [3] 7.08 µM
inactive: Potency [6] > 46 µM | outcome [7] | Potency [8] | outcome [9] | outcome [10] | Potency [12]

OC[C@H]1O[C@@H](n2cnc3c(NC4CCCC4)ncnc32)[C@H](O)[C@H]1O
inactive: Potency [2] | Potency [13] | Potency [4] | Potency [12]

CCn1c(=O)c2[nH]c(-c3ccccc3)nc2n(CC)c1=O
inactive: activity, negative = inhibition [14] 6.25% [at 38 µM] | Potency [6] > 46 µM | outcome [7] | Potency [8] | outcome [9] | outcome [10] | Potency [2] | Potency [13] | Potency [4] | Potency [12]
active: Potency [5] 1 µM

CC(C)C[C@H]1C(=O)N2CCCC2[C@]2(O)O[C@](NC(=O)[C@@H]3C=C4c5cccc6[nH]c(Br)c(c56)C[C@H]4N(C)C3)(C(C)C)C(=O)N12 (stereo partly specified)
active: Potency ([15]; parasite line A) 11.2 µM | Potency ([15]; parasite line B) 5.62 µM

Nc1ncnc2c1ncn2[C@@H]1O[C@H](C(=O)NC2CC2)[C@H](O)[C@H]1O
inactive: Potency [11] | Potency [2] | Potency [13] | Potency [4] | outcome [1]

Nc1nc2c(nc(Br)n2C2O[C@H]3COP(=O)(O)O[C@@H]3C2O)c(=O)[nH]1 (stereo partly specified)
active: Potency [3] 6.31 µM

Reference: PubChem BioAssay (NCATS)
